Screens as filed in PubChem.
Compounds with a hit are over-represented: about 1.3% of the library has one in this group of screens.
PKM2 act: PKM2 (human) enzyme activation; purified PKM2, Kinase-Glo ATP luminescence, activation; response scale: 0% is enzyme alone, no compound; P14618; 0.34% of 260,000 active; Potency, µM (titrated, usually from 57.5 µM), inactives show top-dose activation, hits mostly activators; also: nearly all actives have a fitted effect of over 55% in size
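Purified hPK-M2 (>95%) run at intermediate activity with 0.1 mM ADP and 0.5 mM PEP in 50 mM imidazole pH 7.2, KCl, MgCl2; 1 h room temperature. ATP formed read by Kinase-Glo luminescence; normalized to uninhibited and no-enzyme controls.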
Anesthetic bind: binds horse apoferritin like a general anesthetic. P02791. apoferritin/1-aminoanthracene competitive binding, fluorescence. Potency, µM (top dose mostly 77.5 µM), without a hit: top-dose activity change, negative = displacement, usual class: inhibitors. 0.074% of 350,000 active. AID 485281; also: nearly all actives have a fitted effect of over 20% in size
Target sequence (P02791 2-175 limits assumed): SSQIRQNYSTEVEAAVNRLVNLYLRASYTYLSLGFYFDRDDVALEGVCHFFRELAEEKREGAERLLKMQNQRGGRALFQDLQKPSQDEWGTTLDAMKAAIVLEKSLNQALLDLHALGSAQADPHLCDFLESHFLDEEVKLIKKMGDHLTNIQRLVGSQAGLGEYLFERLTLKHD
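10 uM apoferritin + 50% sat. 1-AMA, PBS; cpd 10 min RT; Ex380/Em535 endpoint; normalized to free probe vs complex; 4-param Hill fit; propofol titration as pos. ctrl.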
TrxR1 inh: inhibitors of rat thioredoxin reductase 1; O89049; recombinant rTrxR1, NADPH fluorescence consumption, selenite substrate; Potency, µM (highest dose often 114 µM), for the others: at the highest dose activity change, negative = inhibition, usual class: inhibitors; 1% of 390,000 active; AID 588453; also: nearly all actives have a fitted effect of over 65% in size
Target sequence (O89049 whole entry, looked up): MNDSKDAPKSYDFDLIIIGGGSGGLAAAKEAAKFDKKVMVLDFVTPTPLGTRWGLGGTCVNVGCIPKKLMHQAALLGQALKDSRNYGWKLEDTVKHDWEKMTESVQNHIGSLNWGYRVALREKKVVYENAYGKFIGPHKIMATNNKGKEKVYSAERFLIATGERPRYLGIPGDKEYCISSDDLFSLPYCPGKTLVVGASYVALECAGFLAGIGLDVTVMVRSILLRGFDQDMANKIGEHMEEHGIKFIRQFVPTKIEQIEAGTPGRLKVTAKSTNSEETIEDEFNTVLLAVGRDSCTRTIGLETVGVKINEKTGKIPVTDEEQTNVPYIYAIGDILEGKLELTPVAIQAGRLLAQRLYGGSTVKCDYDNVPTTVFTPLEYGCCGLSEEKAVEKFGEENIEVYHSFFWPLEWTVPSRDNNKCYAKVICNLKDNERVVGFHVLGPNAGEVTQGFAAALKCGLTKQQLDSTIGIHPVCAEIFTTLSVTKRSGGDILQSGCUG
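Rat TrxR1 (90 nM in the dispensed reagent) was pre-reduced with 400 uM NADPH for 5 min at room temperature, then incubated with compound for 15 min. After 400 uM selenite was added, NADPH fluorescence (Ex 340/Em 450 nm) was followed for 8 min.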
GALK inhibitor: blocks human galactokinase activity. 0.007% of 270,000 active. Purified GALK, Kinase-Glo residual ATP luminescence. AID 1868. P51570. Potency, µM (titrated, usually from 57.5 µM), inactives show at the highest dose activity change, negative = inhibition, usual class: inhibitors
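Galactose (100 uM) and ATP (35 uM) were turned over by 5 nM GALK for 1 h at RT. Kinase-Glo Plus then converted the remaining ATP into a luminescent signal.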
TrxR1 substrate: rat thioredoxin reductase 1 substrate activity; O89049; purified TrxR1 substrate turnover, NADPH consumption readout; Potency, µM (top dose mostly 114 µM), for the others: at the top dose activity change, negative = substrate turnover; 0.01% of 390,000 active; also: nearly all actives have a fitted effect of over 50% in size
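Rat TrxR1, dispensed at 90 nM, was prereduced with 400 uM NADPH (final) for 5 min at ~22 deg C, then incubated with compound 15 min before 400 uM selenite. A first-read NADPH fluorescence drop versus no-compound background flagged substrates.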
IDH1 R132H inh: human IDH1 R132H inhibition. AID 602179. Potency, µM (highest dose often 76.6 µM), inactives show at the top dose activity change, negative = inhibition, usual class: inhibitors. 0.093% of 390,000 active. IDH1-R132H enzyme, NADPH consumption, diaphorase/resazurin fluorescence. O75874; also: nearly all actives have a fitted effect of over 65% in size
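IDH1-R132H (0.5 ug/mL dispensed) in pH 7.5 Tris buffer was preincubated 30 min with compound, then given a substrate mix of 0.016 mM NADPH and 2 mM alpha-KG for 80 min at room temperature; remaining NADPH was read by diaphorase/resazurin fluorescence.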
* marks the source's active call; other numbers are inactive results; [ ] = remark or other dose. Calls follow the shape of the dose curve; as a rule, active = well fitted curve in the direction sought with a large enough effect; inconclusive = small, poorly fitted or top-dose-only effect, or another doubt; inactive = no such curve, though single readings can be large; an effect the other way counts as inactive or inconclusive. % is scaled to controls: 0 for no effect and ±100 for the full control effect; potency is read from the fitted curve at half-maximal effect.

What do the screens show for `Cc1cc(C(=O)CCl)c(C)n1CCc1ccc(Cl)cc1`?
PKM2 act: 0%; Anesthetic bind: inconclusive; TrxR1 inh: 7.9µM*; GALK inhibitor: -5%; TrxR1 substrate: -3%; IDH1 R132H inh: inconclusive

What do the screens show for `CCOC(=O)C1=C(CN2CCSCC2)NC(=O)NC1c1ccc2c(c1)OCO2` (configuration not stated)?
PKM2 act: 7%; Anesthetic bind: -13%; TrxR1 inh: 4%; GALK inhibitor: -3%; TrxR1 substrate: -5%; IDH1 R132H inh: 3%

How did COC(=O)C1=C(C)N(c2ccc(S(N)(=O)=O)cc2)C(=O)C1 do in these assays?
PKM2 act: 0%; Anesthetic bind: -5%; TrxR1 inh: inconclusive; GALK inhibitor: 2%; TrxR1 substrate: -7%; IDH1 R132H inh: -4%

Results for O=C(NC(=S)Nc1ccc(S(=O)(=O)Nc2nccs2)cc1)c1ccccc1 ?
PKM2 act: 8%; Anesthetic bind: 0%; TrxR1 inh: 40µM*; GALK inhibitor: 1%; TrxR1 substrate: -14%; IDH1 R132H inh: -3%

How did Cc1cc2c(cc1S(=O)(=O)Nc1cccc(C)c1C)OCC(=O)N2 do in these assays?
PKM2 act: inconclusive; Anesthetic bind: -14%; TrxR1 inh: 6%[57.1 µM]; TrxR1 substrate: 8%[57.1 µM]; IDH1 R132H inh: 12%

How did Cc1nc(S(=O)(=O)c2ccc(Cl)cc2)c(NCc2ccccc2)o1 do in these assays?
PKM2 act: 2%; Anesthetic bind: 48%; TrxR1 inh: 45µM*; GALK inhibitor: 0%; TrxR1 substrate: -1%; IDH1 R132H inh: 2%

What do the screens show for `O=C1C(Cl)=C(N2CCN(c3ccccc3[N+](=O)[O-])CC2)C(=O)c2ccccc21`?
PKM2 act: 16%; Anesthetic bind: -8%; TrxR1 inh: 0.79µM*; GALK inhibitor: 0%; TrxR1 substrate: 11%; IDH1 R132H inh: 5%

What do the screens show for `c1cc(N2CCCC2)ccc1C(c1nnnn1C1CCCCC1)N1CCOCC1` (configuration not stated)?
PKM2 act: -3%; Anesthetic bind: -8%; TrxR1 inh: 7.1µM*; GALK inhibitor: 1%; TrxR1 substrate: 6%[57.1 µM]; IDH1 R132H inh: 4%

How did CCCOC(=O)c1ccc(-c2ccc(C=O)o2)cc1 do in these assays?
PKM2 act: 2%; Anesthetic bind: -5%; TrxR1 inh: 32µM*; GALK inhibitor: 0%; TrxR1 substrate: 74%; IDH1 R132H inh: 6%

What do the screens show for `Cc1c(Cl)cccc1NC(=O)CN1C(=O)COc2ccc(S(=O)(=O)Nc3ccccc3)cc21`?
Anesthetic bind: -11%; TrxR1 inh: 5%; TrxR1 substrate: -8%; IDH1 R132H inh: -10%

How did CC(Oc1ccccc1Cl)C(=O)Nc1ccc(S(=O)(=O)N2CCN(C)CC2)cc1 (configuration not stated) do in these assays?
TrxR1 inh: 20µM*; TrxR1 substrate: -2%; IDH1 R132H inh: 8%

Results for O=C(COC(=O)/C=C/c1ccco1)NCc1ccc(Cl)cc1 ?
TrxR1 inh: 79µM*; TrxR1 substrate: -3%; IDH1 R132H inh: 0%

Results for Cc1cc(C)c(Cn2c3ccccc3c3cnn(CC(=O)NC4CCC(C)CC4)c(=O)c32)c(C)c1 (configuration not stated) ?
Anesthetic bind: -1%; TrxR1 inh: 8%; TrxR1 substrate: 0%; IDH1 R132H inh: -10%

How did Cc1ccc(Cl)cc1NC(=O)Cn1nc2c(cc1=O)CC(C)CC2 (configuration not stated) do in these assays?
Anesthetic bind: 0%; TrxR1 inh: 26%[57.1 µM]; TrxR1 substrate: 0%[57.1 µM]; IDH1 R132H inh: -6%

What do the screens show for `COc1ccc(C(=O)CSc2nnc(-c3cnccn3)n2Cc2ccco2)cc1`?
PKM2 act: 3%; Anesthetic bind: inconclusive; TrxR1 inh: inconclusive; GALK inhibitor: 1%; TrxR1 substrate: 15%; IDH1 R132H inh: 12%

How did COc1ccc(/C=c2\[nH]c(=O)/c(=C/c3ccc(OC)c(OC)c3)[nH]c2=O)cc1OC do in these assays?
TrxR1 inh: 11%; TrxR1 substrate: -4%

What do the screens show for `Cc1ccc(-c2nc(S(=O)(=O)c3ccc(C)cc3)c(N(C)C)o2)cc1`?
PKM2 act: 6%; Anesthetic bind: -4%; TrxR1 inh: 25µM*; GALK inhibitor: -1%; TrxR1 substrate: 7%; IDH1 R132H inh: 3%

Results for O=S(=O)(c1ccc(F)cc1)N1CCC(n2cnc3ccccc32)CC1 ?
Anesthetic bind: 4%; TrxR1 inh: 12%[57.1 µM]; GALK inhibitor: 1%; TrxR1 substrate: 5%[57.1 µM]; IDH1 R132H inh: -2%

Results for S=C1Cc2ccccc2N1 ?
PKM2 act: 8%; Anesthetic bind: -7%; TrxR1 inh: -65%[0.457 µM]; GALK inhibitor: inconclusive; TrxR1 substrate: inconclusive; IDH1 R132H inh: 37µM*

Results for c1ccc(Cn2nnc3c(N4CCc5ccccc5C4)ncnc32)cc1 ?
PKM2 act: 14µM*; Anesthetic bind: -17%; TrxR1 inh: 13%; GALK inhibitor: 5%; TrxR1 substrate: 4%; IDH1 R132H inh: 4%

How did CCOc1ccccc1N(CC(=O)NCCSCc1ccco1)S(=O)(=O)c1ccccc1 do in these assays?
PKM2 act: 7%; Anesthetic bind: -8%; TrxR1 inh: 22µM*; GALK inhibitor: -2%; TrxR1 substrate: -8%; IDH1 R132H inh: -11%

Results for COc1ccc(/C=C2/CCC(CN3CCOCC3)C2=O)cc1 (configuration not stated) ?
TrxR1 inh: 1.6µM*; TrxR1 substrate: 9%[11.4 µM]; IDH1 R132H inh: -3%

What do the screens show for `COc1nnc(-c2ccc(C)c(S(=O)(=O)NC(C)C)c2)c2ccccc12`?
Anesthetic bind: 6%; TrxR1 inh: 19%; GALK inhibitor: 1%; TrxR1 substrate: 4%; IDH1 R132H inh: 26%

What do the screens show for `COc1cc(C(=O)NC(=S)Nc2cccc3nc(C)ccc23)cc(OC)c1OC`?
PKM2 act: 2%; Anesthetic bind: -9%; TrxR1 inh: 24%[57.1 µM]; GALK inhibitor: -1%; TrxR1 substrate: 5%[57.1 µM]; IDH1 R132H inh: 10%

Results for CC(=O)N1CCCc2cc(S(=O)(=O)N3CCN(c4ccc(F)cc4)CC3)ccc21 ?
Anesthetic bind: -4%; TrxR1 inh: 7%[57.1 µM]; TrxR1 substrate: 0%[57.1 µM]; IDH1 R132H inh: 17%

How did COC(=O)c1cc(C(=O)c2cccc(Cl)c2Cl)cn1C do in these assays?
PKM2 act: 25µM*; Anesthetic bind: inconclusive; TrxR1 inh: 2%; GALK inhibitor: -5%; TrxR1 substrate: -2%; IDH1 R132H inh: 0%

How did CN(C)N=Nc1ccc(/C=C2\C=Cc3ccccc32)cc1 do in these assays?
TrxR1 inh: -2%; TrxR1 substrate: 0%
